ChEMBL document CHEMBL1961873, “Compounds: GSK PKIS; Assays: Nanosyn kinase panel” (2012)

Key:
[1] = biological target: Ribosomal protein S6 kinase alpha-6 (Homo sapiens) (UniProt Q9UK32); details: at 1 µM;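 also: each value is a mean inhibition of RSK4 from a GSK PKIS panel screen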
[2] = biological target: T1, Serine/threonine-protein kinase Sgk1 (Homo sapiens) (UniProt O00141); details: at 0.1 µM
T1 sequence (whole entry): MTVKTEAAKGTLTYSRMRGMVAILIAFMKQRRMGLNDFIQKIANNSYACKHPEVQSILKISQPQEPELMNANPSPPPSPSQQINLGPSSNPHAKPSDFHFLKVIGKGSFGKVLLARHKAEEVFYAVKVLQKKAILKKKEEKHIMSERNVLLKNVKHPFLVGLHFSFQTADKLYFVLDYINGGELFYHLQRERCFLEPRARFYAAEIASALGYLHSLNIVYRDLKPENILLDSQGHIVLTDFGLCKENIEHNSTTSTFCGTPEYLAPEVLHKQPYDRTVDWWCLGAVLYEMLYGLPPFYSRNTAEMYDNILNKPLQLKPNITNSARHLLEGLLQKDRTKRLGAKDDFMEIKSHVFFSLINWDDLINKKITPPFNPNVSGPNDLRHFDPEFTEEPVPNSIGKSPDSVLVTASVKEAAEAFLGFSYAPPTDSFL

[3] = biological target: T1, Serine/threonine-protein kinase Sgk1 (Homo sapiens); details: at 1 µM
[4] = biological target: T2, Serine/threonine-protein kinase Sgk2 (Homo sapiens) (UniProt Q9HBY8); details: at 0.1 µM
T2 sequence (whole entry): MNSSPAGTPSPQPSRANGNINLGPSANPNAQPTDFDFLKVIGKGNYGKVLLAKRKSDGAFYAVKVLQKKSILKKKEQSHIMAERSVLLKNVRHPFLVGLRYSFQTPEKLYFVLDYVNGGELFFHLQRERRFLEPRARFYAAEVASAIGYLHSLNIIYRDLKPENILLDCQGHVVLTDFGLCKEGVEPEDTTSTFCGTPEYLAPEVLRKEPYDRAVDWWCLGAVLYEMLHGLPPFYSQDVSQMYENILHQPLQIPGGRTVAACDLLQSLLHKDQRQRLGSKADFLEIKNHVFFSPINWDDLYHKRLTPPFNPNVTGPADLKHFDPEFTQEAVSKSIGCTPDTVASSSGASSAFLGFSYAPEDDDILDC

[5] = biological target: T2, Serine/threonine-protein kinase Sgk2 (Homo sapiens); details: at 1 µM
[6] = biological target: T3, Serine/threonine-protein kinase Sgk3 (Homo sapiens) (UniProt Q96BR1); details: at 0.1 µM
T3 sequence (whole entry): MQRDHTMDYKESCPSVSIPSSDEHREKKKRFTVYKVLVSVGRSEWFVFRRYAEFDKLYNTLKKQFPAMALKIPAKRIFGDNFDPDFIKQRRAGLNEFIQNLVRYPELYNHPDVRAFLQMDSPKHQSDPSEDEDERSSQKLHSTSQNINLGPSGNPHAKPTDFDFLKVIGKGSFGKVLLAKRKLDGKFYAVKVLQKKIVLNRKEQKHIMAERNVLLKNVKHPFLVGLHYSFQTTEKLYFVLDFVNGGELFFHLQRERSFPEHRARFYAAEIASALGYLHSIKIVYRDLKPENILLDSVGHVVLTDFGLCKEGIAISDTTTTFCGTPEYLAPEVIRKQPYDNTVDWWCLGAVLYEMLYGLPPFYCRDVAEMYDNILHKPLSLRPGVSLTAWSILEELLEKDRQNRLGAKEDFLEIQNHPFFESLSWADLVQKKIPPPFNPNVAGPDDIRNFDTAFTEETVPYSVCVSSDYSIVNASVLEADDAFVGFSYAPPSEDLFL

[7] = biological target: T3, Serine/threonine-protein kinase Sgk3 (Homo sapiens); details: at 1 µM
[8] = biological target: 5'-AMP-activated protein kinase catalytic subunit alpha-1 (Homo sapiens) (UniProt Q13131); details: at 0.1 µM
[9] = biological target: 5'-AMP-activated protein kinase catalytic subunit alpha-1 (Homo sapiens) (UniProt Q13131); details: at 1 µM
[10] = biological target: 5'-AMP-activated protein kinase catalytic subunit alpha-2 (Homo sapiens) (UniProt P54646); details: at 0.1 µM
[11] = biological target: 5'-AMP-activated protein kinase catalytic subunit alpha-2 (Homo sapiens) (UniProt P54646); details: at 1 µM
[12] = biological target: T4, NUAK family SNF1-like kinase 1 (Homo sapiens) (UniProt O60285); details: at 0.1 µM
T4 sequence (whole entry): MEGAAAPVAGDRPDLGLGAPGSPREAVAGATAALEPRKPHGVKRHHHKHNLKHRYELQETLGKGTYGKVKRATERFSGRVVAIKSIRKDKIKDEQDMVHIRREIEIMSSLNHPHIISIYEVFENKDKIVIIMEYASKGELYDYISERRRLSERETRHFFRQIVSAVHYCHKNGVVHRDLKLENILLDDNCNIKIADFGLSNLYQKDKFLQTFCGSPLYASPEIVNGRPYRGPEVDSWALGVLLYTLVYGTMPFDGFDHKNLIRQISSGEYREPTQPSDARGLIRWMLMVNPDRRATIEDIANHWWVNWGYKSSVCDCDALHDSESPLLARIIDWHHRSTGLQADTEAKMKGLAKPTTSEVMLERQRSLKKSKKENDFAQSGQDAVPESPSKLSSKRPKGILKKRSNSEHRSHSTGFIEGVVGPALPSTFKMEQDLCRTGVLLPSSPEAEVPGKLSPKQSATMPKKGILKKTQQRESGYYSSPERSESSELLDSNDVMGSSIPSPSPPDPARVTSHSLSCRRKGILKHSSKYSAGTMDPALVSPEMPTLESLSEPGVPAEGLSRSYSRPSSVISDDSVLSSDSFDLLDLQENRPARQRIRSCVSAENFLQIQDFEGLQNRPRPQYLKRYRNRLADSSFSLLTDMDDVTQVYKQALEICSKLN

[13] = biological target: T4, NUAK family SNF1-like kinase 1 (Homo sapiens); details: at 1 µM
[14] = biological target: T5, Serine/threonine-protein kinase BRSK1 (Homo sapiens) (UniProt Q8TDC3); details: at 0.1 µM
T5 sequence (whole entry): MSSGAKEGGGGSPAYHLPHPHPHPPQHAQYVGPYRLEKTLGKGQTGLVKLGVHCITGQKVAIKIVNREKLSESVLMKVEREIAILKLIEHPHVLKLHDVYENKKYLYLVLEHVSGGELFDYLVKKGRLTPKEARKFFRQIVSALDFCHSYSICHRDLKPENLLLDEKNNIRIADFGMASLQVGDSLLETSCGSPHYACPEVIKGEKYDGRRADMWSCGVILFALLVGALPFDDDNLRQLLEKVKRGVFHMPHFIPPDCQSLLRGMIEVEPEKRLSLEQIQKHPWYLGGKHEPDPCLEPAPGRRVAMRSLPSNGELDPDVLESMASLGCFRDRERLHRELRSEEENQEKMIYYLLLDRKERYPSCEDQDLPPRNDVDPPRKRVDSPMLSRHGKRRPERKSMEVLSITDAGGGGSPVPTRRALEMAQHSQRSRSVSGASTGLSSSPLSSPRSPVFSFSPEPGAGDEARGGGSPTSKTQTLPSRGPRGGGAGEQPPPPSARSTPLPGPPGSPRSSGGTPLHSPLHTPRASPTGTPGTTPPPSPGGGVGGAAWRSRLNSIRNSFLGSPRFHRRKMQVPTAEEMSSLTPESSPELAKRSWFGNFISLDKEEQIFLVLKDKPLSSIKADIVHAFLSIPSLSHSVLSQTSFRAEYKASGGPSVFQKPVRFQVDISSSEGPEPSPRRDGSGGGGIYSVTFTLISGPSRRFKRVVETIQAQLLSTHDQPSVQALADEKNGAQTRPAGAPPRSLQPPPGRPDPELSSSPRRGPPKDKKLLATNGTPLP

[15] = biological target: T5, Serine/threonine-protein kinase BRSK1 (Homo sapiens); details: at 1 µM
[16] = biological target: T6, Serine/threonine-protein kinase BRSK2 (Homo sapiens) (UniProt Q8IWQ3); details: at 0.1 µM
T6 sequence (whole entry): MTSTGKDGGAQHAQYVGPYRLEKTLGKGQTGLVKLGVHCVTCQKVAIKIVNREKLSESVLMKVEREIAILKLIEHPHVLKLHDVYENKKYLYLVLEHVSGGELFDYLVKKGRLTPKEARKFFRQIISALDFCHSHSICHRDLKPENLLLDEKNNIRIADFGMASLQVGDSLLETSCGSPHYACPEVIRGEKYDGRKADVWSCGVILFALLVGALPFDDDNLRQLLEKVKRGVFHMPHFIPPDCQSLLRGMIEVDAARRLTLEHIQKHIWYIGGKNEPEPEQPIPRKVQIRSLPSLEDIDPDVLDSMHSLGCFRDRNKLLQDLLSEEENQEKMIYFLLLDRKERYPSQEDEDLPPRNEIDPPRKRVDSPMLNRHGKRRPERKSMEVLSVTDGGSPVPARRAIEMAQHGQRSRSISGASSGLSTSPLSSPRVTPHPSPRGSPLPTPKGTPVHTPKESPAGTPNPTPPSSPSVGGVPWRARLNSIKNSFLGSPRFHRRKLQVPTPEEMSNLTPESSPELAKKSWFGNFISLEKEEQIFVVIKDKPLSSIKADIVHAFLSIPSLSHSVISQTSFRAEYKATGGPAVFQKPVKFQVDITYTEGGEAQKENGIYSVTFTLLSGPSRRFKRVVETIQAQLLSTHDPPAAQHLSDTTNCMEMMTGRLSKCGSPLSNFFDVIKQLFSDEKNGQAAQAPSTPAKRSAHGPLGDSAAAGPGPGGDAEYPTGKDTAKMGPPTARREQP

[17] = biological target: T6, Serine/threonine-protein kinase BRSK2 (Homo sapiens); details: at 1 µM
[18] = biological target: Calcium/calmodulin-dependent protein kinase type 1D (Homo sapiens) (UniProt Q8IU85); details: at 0.1 µM
[19] = biological target: Calcium/calmodulin-dependent protein kinase type 1D (Homo sapiens) (UniProt Q8IU85); details: at 1 µM
[20] = biological target: Calcium/calmodulin-dependent protein kinase type II subunit alpha (Homo sapiens) (UniProt Q9UQM7); details: at 0.1 µM;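 also: reported values are averages (mean inhibition of CAMK2A)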
Chain of Calcium/calmodulin-dependent protein kinase type II subunit alpha (Homo sapiens) (Q9UQM7 whole entry): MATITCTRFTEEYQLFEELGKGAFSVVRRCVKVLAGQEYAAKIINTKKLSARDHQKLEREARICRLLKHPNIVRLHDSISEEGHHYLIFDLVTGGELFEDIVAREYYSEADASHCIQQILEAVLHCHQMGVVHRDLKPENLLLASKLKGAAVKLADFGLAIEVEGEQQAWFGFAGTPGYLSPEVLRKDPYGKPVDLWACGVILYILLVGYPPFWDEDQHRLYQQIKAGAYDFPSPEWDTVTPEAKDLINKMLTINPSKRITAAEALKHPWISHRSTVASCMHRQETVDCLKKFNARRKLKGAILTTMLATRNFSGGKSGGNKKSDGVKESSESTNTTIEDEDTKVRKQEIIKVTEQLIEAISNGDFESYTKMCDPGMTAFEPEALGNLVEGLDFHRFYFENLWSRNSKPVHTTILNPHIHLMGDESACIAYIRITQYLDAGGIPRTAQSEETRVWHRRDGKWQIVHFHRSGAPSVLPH

Chain of Ribosomal protein S6 kinase alpha-6 (Homo sapiens) (Q9UK32 whole entry): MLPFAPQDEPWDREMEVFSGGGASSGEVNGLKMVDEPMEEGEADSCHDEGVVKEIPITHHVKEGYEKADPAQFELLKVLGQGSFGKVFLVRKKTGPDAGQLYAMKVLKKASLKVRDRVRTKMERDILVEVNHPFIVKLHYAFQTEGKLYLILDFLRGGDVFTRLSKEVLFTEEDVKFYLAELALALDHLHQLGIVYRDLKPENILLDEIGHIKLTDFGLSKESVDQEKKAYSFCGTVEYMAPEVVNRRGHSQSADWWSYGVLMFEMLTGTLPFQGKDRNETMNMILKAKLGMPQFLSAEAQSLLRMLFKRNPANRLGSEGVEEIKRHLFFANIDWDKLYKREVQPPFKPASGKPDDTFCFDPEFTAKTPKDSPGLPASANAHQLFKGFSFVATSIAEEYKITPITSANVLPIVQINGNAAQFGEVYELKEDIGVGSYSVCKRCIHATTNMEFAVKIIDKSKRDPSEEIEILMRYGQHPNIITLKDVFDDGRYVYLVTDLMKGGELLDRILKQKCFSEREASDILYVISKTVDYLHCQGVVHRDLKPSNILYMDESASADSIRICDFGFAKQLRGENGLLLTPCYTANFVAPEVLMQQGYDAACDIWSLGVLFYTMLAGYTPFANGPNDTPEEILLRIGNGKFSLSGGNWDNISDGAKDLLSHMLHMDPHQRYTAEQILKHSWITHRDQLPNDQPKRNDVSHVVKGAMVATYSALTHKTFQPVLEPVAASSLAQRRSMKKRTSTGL
Chain of 5'-AMP-activated protein kinase catalytic subunit alpha-1 (Homo sapiens) (Q13131 whole entry, looked up): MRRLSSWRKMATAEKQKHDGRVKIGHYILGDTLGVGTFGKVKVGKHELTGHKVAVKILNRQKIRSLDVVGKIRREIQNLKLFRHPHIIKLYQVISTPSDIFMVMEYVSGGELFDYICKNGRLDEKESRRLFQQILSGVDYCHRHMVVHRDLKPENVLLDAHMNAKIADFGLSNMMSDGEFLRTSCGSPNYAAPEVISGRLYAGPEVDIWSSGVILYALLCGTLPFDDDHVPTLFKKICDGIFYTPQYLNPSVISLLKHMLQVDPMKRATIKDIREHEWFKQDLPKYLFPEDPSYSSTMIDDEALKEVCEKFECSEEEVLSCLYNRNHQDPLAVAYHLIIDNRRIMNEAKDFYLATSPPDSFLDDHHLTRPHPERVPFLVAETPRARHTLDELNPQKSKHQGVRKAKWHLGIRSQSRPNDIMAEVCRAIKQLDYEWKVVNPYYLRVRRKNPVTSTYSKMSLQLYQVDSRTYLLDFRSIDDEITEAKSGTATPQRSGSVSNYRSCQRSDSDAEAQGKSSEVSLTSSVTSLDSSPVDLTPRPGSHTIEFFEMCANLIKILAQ
Chain of Calcium/calmodulin-dependent protein kinase type 1D (Homo sapiens) (Q8IU85 whole entry, looked up): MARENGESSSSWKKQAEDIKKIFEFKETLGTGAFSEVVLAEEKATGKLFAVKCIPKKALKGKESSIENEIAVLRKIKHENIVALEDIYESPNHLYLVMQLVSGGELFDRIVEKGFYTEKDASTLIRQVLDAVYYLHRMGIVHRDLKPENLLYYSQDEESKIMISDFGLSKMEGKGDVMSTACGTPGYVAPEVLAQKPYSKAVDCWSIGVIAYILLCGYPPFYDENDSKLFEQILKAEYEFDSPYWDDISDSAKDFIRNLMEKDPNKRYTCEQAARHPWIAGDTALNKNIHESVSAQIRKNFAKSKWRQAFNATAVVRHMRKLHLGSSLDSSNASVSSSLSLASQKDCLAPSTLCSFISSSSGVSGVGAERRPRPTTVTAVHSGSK
Chain of 5'-AMP-activated protein kinase catalytic subunit alpha-2 (Homo sapiens) (P54646 whole entry, looked up): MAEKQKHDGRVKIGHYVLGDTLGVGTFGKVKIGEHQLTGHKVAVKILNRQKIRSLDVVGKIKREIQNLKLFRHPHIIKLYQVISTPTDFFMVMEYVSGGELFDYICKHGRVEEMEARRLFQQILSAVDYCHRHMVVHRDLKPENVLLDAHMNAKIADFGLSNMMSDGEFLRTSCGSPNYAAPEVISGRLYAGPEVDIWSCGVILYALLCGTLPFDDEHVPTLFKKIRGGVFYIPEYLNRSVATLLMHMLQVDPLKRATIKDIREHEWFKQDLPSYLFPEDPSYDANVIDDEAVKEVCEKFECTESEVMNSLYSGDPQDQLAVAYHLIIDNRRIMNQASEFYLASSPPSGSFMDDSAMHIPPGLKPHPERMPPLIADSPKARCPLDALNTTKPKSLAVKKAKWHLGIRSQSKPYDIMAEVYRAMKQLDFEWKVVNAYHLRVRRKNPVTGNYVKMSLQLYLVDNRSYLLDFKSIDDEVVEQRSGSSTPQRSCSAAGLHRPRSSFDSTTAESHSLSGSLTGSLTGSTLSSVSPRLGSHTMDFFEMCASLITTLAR

| Structure (SMILES) | inhibition [1] [%] | inhibition [2] [%] | inhibition [3] [%] | inhibition [4] [%] | inhibition [5] [%] | inhibition [6] [%] | inhibition [7] [%] | inhibition [8] [%] | inhibition [9] [%] | inhibition [10] [%] | inhibition [11] [%] | inhibition [12] [%] | inhibition [13] [%] | inhibition [14] [%] | inhibition [15] [%] | inhibition [16] [%] | inhibition [17] [%] | inhibition [18] [%] | inhibition [19] [%] | inhibition [20] [%] |
| --- | --- | --- | --- | --- | --- | --- | --- | --- | --- | --- | --- | --- | --- | --- | --- | --- | --- | --- | --- | --- |
| COc1cc2ncn(-c3cc(OCc4ccccc4C(F)(F)F)c(C(=O)N(C)C)s3)c2cc1OC | 0.1 | 0.62 | 1.02 | 1.9 | -0.51 | 0.08 | -0.88 | -0.68 | -0.02 | -0.26 | 1.18 | 1.04 | 14.8 | -0.38 | 2.7 | 0.49 | 8.59 | -0.9 | 0.6 | -1.75 |
| COc1cc(/C=N/Nc2ncnc3[nH]ncc23)ccc1O | 13.3 | 13 | 54.4 | 6.14 | 19.9 | 3.82 | 5.26 | 5.24 | 20.5 | 2.66 | 20.2 | 6.98 | 27.6 | 1.12 | 18 | 4.62 | 22.9 | 1.07 | 5.49 | 2.62 |
| Fc1ccc(-c2nn3ccccc3c2-c2ccncc2)cc1 | 2.09 | 0.19 | 3.23 | 3.79 | 3.17 | 3.25 | 5.79 | 1.13 | -0.08 | 1.39 | 2.49 | -0.02 | 1.09 | 0.59 | 1.1 | 1.69 | 0.78 | 0.87 | 1.9 | 3.85 |
| O=C(O[C@H]1CN[C@H](C#Cc2cc3ncnc(Nc4ccc(Cc5ccccc5)cc4)c3s2)C1)N1CCOCC1 | 1.25 | 1.05 | 1.98 | 0.65 | 7.04 | 2.7 | 5.58 | 2.64 | 1.94 | -0.29 | 1.84 | -3.65 | -2.64 | 0.3 | 2.86 | 1.6 | 2.92 | -0.64 | -0.69 | 0.64 |
| N#Cc1c(NC(=O)c2ccc(F)cc2)sc2c1CCCC2 | 0.81 | 0.29 | 2.65 | -3.36 | 0.76 | -0.34 | 1.54 | 1.88 | 1.54 | 0.31 | 2.24 | -1.13 | 2.02 | 1.51 | 1.17 | 0.78 | 2.38 | 0.76 | 0.45 | 0.66 |
| COc1ccc2[nH]c3c4[nH]c5ccc(OC)cc5c4c4c(c3c2c1)C(=O)NC4=O | 88 | 21.8 | 63.8 | 16.6 | 59.4 | 9.76 | 40.2 | 37 | 78 | 17.9 | 51.6 | 78 | 77.3 | 71.3 | 102 | 92.2 | 94.9 | 6.96 | 39.6 | 6.99 |
| COc1cccc(-n2ncc3c(N/N=C/c4ccc(F)cc4)ncnc32)c1 | 1.84 | 4.27 | 5.6 | 2.15 | 0.76 | 4.84 | 3.63 | 3.38 | 5.57 | -0.09 | 3.2 | 6.48 | 16.9 | 1.24 | 12.1 | 5.29 | 17.8 | -0.29 | 1.05 | 3.15 |
